Measured values published in PubChem BioAssay (NCI).
Compounds without any hit were thinned out: in the full panel of roughly 83,000, 20% have a hit.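 Growth was measured after 48 h exposure to one concentration of compound in 96-well plates. Values under 10 count as active.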 A number with no mark means an inactive call. Activity calls are given as the source filed them.

Legend:
Test in all cases: NCI-60 one-dose screen, 48 h (100 = growth as untreated, 0 = no growth, -100 = all killed)
HCT-15 colon = conditions: 10 µM unless noted
HT29 colon = conditions: 10 µM unless noted
SNB-75 CNS = conditions: 10 µM unless noted
SNB-19 CNS = conditions: 10 µM unless noted
U251 CNS = conditions: 10 µM unless noted
PC-3 prostate = conditions: 10 µM unless noted
SK-MEL-5 melanoma = conditions: 10 µM unless noted
UACC-62 melanoma = conditions: 10 µM unless noted
LOX IMVI melanoma = conditions: 10 µM unless noted
SK-MEL-28 melanoma = conditions: 10 µM unless noted
SK-MEL-2 melanoma = conditions: 10 µM
EKVX NSCLC = conditions: 10 µM unless noted
SN12C renal = conditions: 10 µM unless noted
UO-31 renal = conditions: 10 µM unless noted
TK-10 renal = conditions: 10 µM unless noted
ACHN renal = conditions: 10 µM unless noted
A498 renal = conditions: 10 µM unless noted
CCRF-CEM leukemia = conditions: 10 µM unless noted
MOLT-4 leukemia = conditions: 10 µM unless noted
CAKI-1 renal = conditions: 10 µM unless noted

Structure (SMILES) | growth (HCT-15 colon) | growth (HT29 colon) | growth (SNB-75 CNS) | growth (SNB-19 CNS) | growth (U251 CNS) | growth (PC-3 prostate) | growth (SK-MEL-5 melanoma) | growth (UACC-62 melanoma) | growth (LOX IMVI melanoma) | growth (SK-MEL-28 melanoma) | growth (SK-MEL-2 melanoma) | growth (EKVX NSCLC) | growth (SN12C renal) | growth (UO-31 renal) | growth (TK-10 renal) | growth (ACHN renal) | growth (A498 renal) | growth (CCRF-CEM leukemia) | growth (MOLT-4 leukemia) | growth (CAKI-1 renal)
Cc1cc2c(-c3nc4ccccn4c3N)c(O)c(O)cc2c(O)c1-c1c(C)cc2c(-c3nc4ccccn4c3N)c(O)c(O)cc2c1O | 17.8% | 8.01% (active) | 18% | 12.8% | 8% (active) | 16.3% | -7.68% (active) | 5.54% (active) | 7.21% (active) | 38.3% | -20.6% (active) | 21.8% | 10.1% | 31.2% | 11.9% | 17.4% | 2.77% (active) | 23.1% | 23.5% | –
O=c1nc2c(-c3nc4ccccc4s3)n[nH]n2c2sc3c(c12)CCCC3 | 64% | 111% | 104% | 101% | 86.5% | 79.6% | 101% | 92.7% | 96.9% | 114% | 112% | 92% | 97.1% | 75.4% | 147% | 105% | 103% | 79.8% | 98.6% | –
Clc1nc(Cl)c2ncn(C/C=C\Cn3cnc4c(Cl)nc(Cl)nc43)c2n1 | -44.7% (active) | -65.9% (active) | -25.7% (active) | 9.97% (active) | -56.5% (active) | -57.6% (active) | -81.5% (active) | -72.7% (active) | -80.1% (active) | -19% (active) | 23.5% | -68% (active) | -11.3% (active) | – | -45.6% (active) | -94.5% (active) | -18.2% (active) | -73.4% (active) | -55.4% (active) | -97.2% (active)
CC[n+]1c(/C=C/C=C2\N(C)c3ccccc3C2(C)C)sc2ccccc21 | 6.66% (active) | 6.94% (active) | 28.8% | 31.9% | 10.8% | 17.4% | -89.7% (active) | 12.4% | 2.76% (active) | 37.1% | -16.2% (active) | 10.9% | 5.6% (active) | 12.6% | 21.5% | – | – | 3.17% (active) | -19.1% (active) | –
CCCCCCCC(=O)SCC/C=C/[C@@H]1CC(=O)NCc2cc(ccn2)C2=N[C@@](C)(CS2)C(=O)N[C@@H](C(C)C)C(=O)O1 | 1.6% (active) | 1.74% (active) | 31.8% | 10.2% | -55.7% (active) | 16.4% | -95.3% (active) | -56.8% (active) | -95.1% (active) | -24.7% (active) | -2.2% (active) | 19.9% | 21.9% | -10.5% (active) | -15.6% (active) | – | – | 39% | 12.8% | -54.4% (active)
Nc1cc2c(cc1Br)-c1c(C(=O)O)cccc1C2O (stereo unspecified) | 108% | 106% | 90.2% | 99.5% | 97.4% | 82.2% | 99.9% | 90.9% | 95.8% | 102% | 131% | 88.3% | 109% | 102% | 117% | 108% | – | 124% | 115% | –
CSC1=C(N)C(=O)c2[nH]cc(CO)c2C1=N | -89.2% (active) | -9.17% (active) | -80.2% (active) | -92.2% (active) | -95.1% (active) | -39.9% (active) | -98.8% (active) | -83.2% (active) | -84.9% (active) | -78% (active) | -52.3% (active) | -56.6% (active) | -49% (active) | -96% (active) | -83.7% (active) | 1.86% (active) | – | 3.16% (active) | -24.3% (active) | –
CCCCN1CCCC[C@@H]1C(=O)N[C@H](C(=O)N(C)[C@H](CCc1nc(C(=O)N[C@@H](Cc2ccccc2)C[C@H](C)C(=O)OC)cs1)C(C)C)C(C)C | 59.4% | 68.9% | 75.2% | 57.9% | 83.8% | 35% | 53.5% | 43.6% | 80% | 76.4% | 68.1% | 65.8% | 82.2% | 52.3% | 102% | 59.7% | 61.2% | 38.8% | 35.2% | –
Cc1ccc(N=C2CSc3nnc(-c4csc5c4CCCC5)n3N2)cc1 | 22.9% | 7.38% (active) | 56.9% | 35.7% | 23% | 27.9% | 19% | 40.2% | 46.3% | 63.2% | 61.6% | 41.9% | 48.5% | 57.9% | 78.9% | 52% | 12.1% | 16.8% | 23.2% | –
